{"source": "PubChem BioAssay AID492980", "about": "(National Center for Advancing Translational Sciences (NCATS), 2010)", "note": "Fewer than 10 of roughly 1,400 compounds were called active. Inconclusive results (about 11%) are left out. Calls come from the whole dose curve. These entries were drawn from the full list."}
{"assay": "Assay for Inhibitors of Influenza NS1 Protein Function: Hit Validation", "details": "influenza NS1 function cell assay, 15-point titration; series mostly up to 32.9 µM", "description": "NIH Chemical Genomics Center [NCGC]\nNIH Molecular Libraries Probe Centers Network [MLPCN]\nAssay Submitter (PI): Daniel Engel\nInfluenza is a world-wide public health problem and emerging forms of the virus have the potential to cause a pandemic of equal or greater magnitude to the outbreaks recorded in 1918, 1957 or 1968. Vaccine development is proceeding and there also exist two classes of anti-influenza compounds. However these therapeutic modalities are neither fully effective nor widely enough available to fulfill global needs. In addition their potential usefulness against newly emergent strains is not known. Efforts are needed to develop novel agents against influenza virus, including broad-spectrum agents. Identification of small molecules that inhibit NS1 function either directly or by interfering with specific cellular pathways may be a key to increasing our defense against the virus.\nWe have miniaturized and optimized a cell based assay in which NS1 from influenza A is expressed in the budding yeast S. cerevisiae. NS1 is a multi-functional protein that counters the host innate immune response and facilitates viral versus cellular gene expression. Expression of NS1 causes a pronounced slow growth phenotype in yeast due to its intrinsic molecular activities. Small molecules that suppress the slow growth phenotype can be identified by a straightforward growth recovery assay using optical density (OD) as the measurement. The same yeast strain not expressing NS1 was used as positive control in the yeast growth recovery assay. The present experiment attempted to confirm the activity of compounds observed in the primary screen.\nThe yeast S. cerevisiae control and NS1 expressing cells were kindly supplied by laboratory of Dr. Daniel Engel, University of Virginia. Yeast starter cultures were stored in single use aliquots at -80C.\n1. Yeast culture medium per liter: 1.2 g Yeast Nitrogen Base (w/out amino acids and Ammonium Sulphate), 5.0g Ammonium Sulphate, 0.77g -URA DO (drop-out) Supplement, adjust pH to 6.0. Adjust to 2% glucose prior to inoculating with yeast.\n2. Yeast assay medium: 1.2 g Yeast Nitrogen Base (w/out amino acids and Ammonium Sulphate), 5.0g Ammonium Sulphate, 0.77g -URA DO (drop-out) Supplement, adjust pH to 6.0. Adjust to 2% D-galactose prior to inoculating with yeast.\n1. Inoculate 100 mls of yeast culture medium with 1 ml of frozen yeast aliquote. Incubate overnight at 30C, 250RPM.\n2. Harvest overnight culture at 4000 RPM and wash pellet with 15 mls H2O 3x.\n3. Re-suspend washed pellet in 10 mls of yeast assay medium.\n4. Prepare a 1:100 dilution of re-suspended culture in yeast assay medium.\n5. Dispense 3.5 ul per well of reagents in step 4 in columns 2-48 in a black clear bottom 1536 well plate.\n6. Dispense 3.5 ul per well of yeast assay medium in column 1 only.\n7. Transfer 23 nl of compound per well.\n8. Dispense 3.5 ul per well of yeast assay medium in columns 1-48.\n9. Read plate using Viewlux protocol for optical density 600 (OD600) using excitation filter 600nm."}
{"smiles": "Cc1cccc(N=C2NN=C(c3c[nH]c4ccccc34)CS2)c1", "outcome": "inactive"}
{"smiles": "Cc1ccc(-c2ccc(=O)n(CC(=O)NCCCN3CCCCC3)n2)cc1", "outcome": "inactive"}
{"smiles": "CC(C)CCN(C(=O)c1csnn1)C(C(=O)NC1CCCC1)c1ccccc1", "note": "(stereo unspecified)", "outcome": "inactive"}
{"smiles": "COc1ccccc1C(=O)Nc1ccnn1C1CCN(C(=O)C(C)(C)C)CC1", "outcome": "inactive"}
{"smiles": "COc1ccc(C(C(=O)NC2CCCCC2)N(C(=O)Cc2c[nH]c3ccccc23)c2ccccc2)cc1OC", "note": "(stereo unspecified)", "outcome": "inactive"}
{"smiles": "O=C1c2cccc(OCC(=O)N3N=C(c4cccs4)CC3c3ccc(F)cc3)c2CCN1Cc1ccccc1", "note": "(stereo unspecified)", "outcome": "inactive"}
{"smiles": "COc1cccc(OC)c1C(=O)Nc1nnc(C(C)C)s1", "outcome": "inactive"}
{"smiles": "Cn1c(CC(=O)Nc2ccccc2)nnc1SCC(=O)c1ccccc1", "outcome": "inactive"}
{"smiles": "COc1cc2c(cc1NC(=O)CN1CCN(S(=O)(=O)c3ccc(F)cc3)CC1)oc1ccccc12", "outcome": "inactive"}
{"smiles": "CCCc1cc(=O)[nH]c(SCC(=O)c2cc(C)n(CCC)c2C)n1", "outcome": "inactive"}
{"smiles": "Cc1cccc([C@@H]2[C@@H]3C(=O)N(Cc4ccccc4)C(=O)[C@@H]3[C@]3(C)C(=O)N(c4ccc(Br)cc4)C(=O)N23)c1", "outcome": "inactive"}
{"smiles": "Nc1cccc(-c2cc(-c3ccccc3)nc(-c3cccc(N)c3)n2)c1", "outcome": "inactive"}
{"smiles": "COc1ccc(S(=O)(=O)Nc2c(C)n(C)n(-c3ccccc3)c2=O)cc1", "outcome": "inactive"}
{"smiles": "Cc1cccc(-n2c(SCC(=O)Nc3cccc(S(=O)(=O)NC4=NCCCCC4)c3)nc3ccccc3c2=O)c1C", "outcome": "inactive"}
{"smiles": "O=C1NC(=O)N(CCc2ccc(F)cc2)C(=O)/C1=C/C=C/c1ccccc1", "outcome": "inactive"}
{"smiles": "COCCn1c(C)cc(C2=NNC(=Nc3ccc(F)cc3)SC2)c1C", "outcome": "inactive"}
{"smiles": "CCOc1ccc(Nc2nc(Cl)nc(N3CCN(c4ccc(OC)cc4)CC3)n2)cc1", "outcome": "inactive"}
{"smiles": "COC(=O)c1c(NC(=O)c2cccs2)sc2c1CCCC2", "outcome": "inactive"}
{"smiles": "CC(C(=O)O)N1C(=O)c2cccc3cccc1c23", "note": "(stereo unspecified)", "outcome": "inactive"}
{"smiles": "COCCN1C(=O)c2oc3c(C)cc(C)cc3c(=O)c2C1c1cccc(O)c1", "note": "(stereo unspecified)", "outcome": "inactive"}
{"smiles": "Cc1cc2cc(CNC(=O)c3cccs3)ccc2[nH]1", "outcome": "inactive"}
{"smiles": "COc1ccc(-n2c(C)cc(C(=O)CSc3nnc(-c4cccs4)o3)c2C)cc1", "outcome": "inactive"}
{"smiles": "Cc1ccc2c(c1)N(S(=O)(=O)c1cc(-c3cc(C)no3)ccc1C)CCO2", "outcome": "inactive"}
{"smiles": "C1=C(N2CCOCC2)/C(=C/c2nc3ccccc3[nH]2)CC1", "outcome": "inactive"}
{"smiles": "Cc1ccccc1C(OCC(O)CN1CCCCC1CCO)c1ccccc1", "note": "(stereo unspecified)", "outcome": "inactive"}
{"smiles": "CCc1ccc(S(=O)(=O)Nc2cc3c(cc2N2CCCCC2)n(C)c(=O)c(=O)n3C)cc1", "outcome": "inactive"}
{"smiles": "CC[C@@H](C)[C@@H](C(=O)N1CCN(C(=O)OC(C)(C)C)CC1)n1cc(CCC(=O)O)nn1", "outcome": "inactive"}
{"smiles": "N#Cc1c(-c2cccs2)nc(SCC(=O)c2ccc(Br)cc2)[nH]c1=O", "outcome": "inactive"}
{"smiles": "CN1CCN(C(=O)COc2ccc(C(C)(C)C)cc2Br)CC1", "outcome": "inactive"}
{"smiles": "CC(C)c1c(O)nc(SCCOc2ccc(Cl)cc2)[nH]c1=O", "outcome": "inactive"}
{"smiles": "Cc1cc(=O)[nH]c(SCc2cc(Cl)ccc2OC(F)F)n1", "outcome": "inactive"}
{"smiles": "O=C(CSC1=Nc2ccccc2C2=NC(CC(=O)NCc3ccco3)C(=O)N12)NCc1ccco1", "note": "(stereo unspecified)", "outcome": "inactive"}
{"smiles": "Cc1cc(C)c2cc(CN(Cc3nnnn3Cc3ccc(F)cc3)C3CCCC3)c(=O)[nH]c2c1", "outcome": "inactive"}
{"smiles": "O=S(=O)(c1ccc(OCC(O)CN2CCN(c3ccccc3Cl)CC2)cc1)N1CCOCC1", "note": "(stereo unspecified)", "outcome": "inactive"}
{"smiles": "COc1cccc(-n2c(SCC(=O)NC3CCCCC3)nc3n[nH]c(C)c3c2=N)c1", "outcome": "inactive"}
{"smiles": "CN(C)c1ccc(/C=C/C(=O)c2ccc(C(C)(C)C)cc2)cc1[N+](=O)[O-]", "outcome": "inactive"}
{"smiles": "COc1ccc(-c2nc(CS(=O)CC(=O)NCc3ccccn3)c(C)o2)cc1", "note": "(stereo unspecified)", "outcome": "inactive"}
{"smiles": "O=C(O)CC(Cn1cnnn1)c1ccccc1", "note": "(stereo unspecified)", "outcome": "inactive"}
{"smiles": "C[C@@H](C(=O)Nc1ccc2ccccc2c1)[C@@H]1C[C@@]1(C)[C@@H](NC(=O)c1cccnc1)c1ccccc1", "outcome": "inactive"}
{"smiles": "COC(=O)C1=C(C)N=C2SC(C)C(=O)N2C1/C=C/c1ccccc1", "note": "(stereo unspecified)", "outcome": "inactive"}
{"smiles": "CCCc1nc2ccccc2c(=O)n1NC(=O)c1c(O)c2ccccc2[nH]c1=O", "outcome": "inactive"}
